Measurements: PubChem BioAssay (Tox21)
Records with an inconclusive call do not appear. Active and inactive are the calls of the source. Unless noted, calls come from the whole dose curve; as a rule, active = well fitted curve in the direction sought with a large enough effect in the repeat runs; inconclusive = weak or mixed curves; inactive = no such curve, though single readings can be large; an effect the other way counts as inactive or inconclusive.

Columns and labels:
[1] = molecular target: Retinoic acid receptor RXR-alpha (Homo sapiens) (UniProt P19793); assay: qHTS assay to identify small molecule agonists of the RXR signaling pathway (AID 1159527; calls by dose curve; note: nearly all actives have a fitted effect of over 35% in size)
In short: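 Reporter activation is measured as beta-lactamase activity via FRET substrate cleavage (emission 460/530 nm) in HEK 293T cells expressing an RXR-alpha-driven bla construct, following 16 hr compound exposure at 37 C.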

[2] = qHTS assay to identify small molecule agonists of the RXR signaling pathway - cell viability counter screen (AID 1159529); note: nearly all actives have a fitted effect of over 50% in size
In short: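 Tox21 10K compounds were tested for cytotoxicity against GeneBLAzer RXR-alpha HEK 293T cells grown in 2% charcoal-stripped FBS. Exposure lasted 16 hr at 37 C, 5% CO2; viability read by CellTiter-Glo luminescence.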

[3] = qHTS assay to identify small molecule antagonists of the retinoid acid receptor (RAR) signaling pathway - cell viability counter screen (AID 1159551); note: nearly all actives have a fitted effect of over 35% in size
In short: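 C3RL4 RARE-luciferase cells, 1,000/well, incubated overnight, then dosed with compound plus 1 uM retinol (final). After 6 hr at 37 C, viability read by CellTiter-Glo ATP luminescence following 30 min at room temperature.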

[4] = qHTS assay to identify small molecule antagonists of the retinoic acid receptor (RAR) signaling pathway (AID 1159552; note: nearly all actives have a fitted effect of over 50% in size)
In short: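 Overnight-plated C3RL4 reporter cells get compound, then retinol to 1 uM final; plates sit 6 hr at 37 C, 5% CO2. A luciferase reagent is added and light output recorded after 30 min at room temperature.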

[5] = qHTS assay to identify small molecule agonists of the retinoic acid receptor (RAR) signaling pathway (AID 1159553); settings: C3RL4 RARE luciferase reporter, agonist, 6 h; activation: at 73.3 µM (top of the series)
In short: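 C3RL4 RARE-luciferase cells were seeded at 1,000/well and grown overnight at 37 C, then exposed to compounds for 6 hr at 37 C, 5% CO2. Luciferase reagent was added and luminescence was read after 30 min at room temperature.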

[6] = qHTS assay to identify small molecule agonists of the constitutive androstane receptor (CAR) signaling pathway - cell viability counter screen (AID 1224836); note: nearly all actives have a fitted effect of over 45% in size
In short: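 Fluorescence from CellTiter-Fluor indicates live cells after 23 h exposure. The human hepatoma line expresses hCAR and a CYP2B6-2.2kb reporter. Incubation medium contains 0.75 uM PK11195 (final).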

[7] = qHTS assay to identify small molecule antagonists of the constitutive androstane receptor (CAR) signaling pathway - cell viability counter screen (AID 1224837); note: nearly all actives have a fitted effect of over 45% in size
In short: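 HepG2 cells stably carrying hCAR and CYP2B6-2.2kb reporter, stimulated with 50 nM CITCO and compounds at 15 concentrations for 23 h at 37 C. Viability measured by CellTiter-Fluor fluorescence.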

[8] = molecular target: Nuclear receptor subfamily 1 group I member 3 (Homo sapiens) (UniProt Q14994); assay: qHTS assay to identify small molecule antagonists of the constitutive androstane receptor (CAR) signaling pathway (AID 1224838); note: nearly all actives have a fitted effect of over 40% in size
In short: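 HepG2 cells stably carrying hCAR and a CYP2B6-2.2kb luciferase reporter, seeded 4 hrs before compound (15 concentrations). Stimulated with 50 nM CITCO for 24 hr at 37 C. ONE-Glo luminescence read after 30 min at room temperature.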

[9] = molecular target: Nuclear receptor subfamily 1 group I member 3 (Homo sapiens) (UniProt Q14994); assay: qHTS assay to identify small molecule agonists of the constitutive androstane receptor (CAR) signaling pathway (AID 1224839); note: nearly all actives have a fitted effect of over 15% in size
In short: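 Stable hCAR/CYP2B6-2.2kb HepG2 line in DMEM with 10% FBS; compounds (15 concentrations) and 0.75 uM PK11195 final, 24 h at 37 C/5% CO2, then ONE-Glo luminescence after 30 min.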

[10] = qHTS assay to identify small molecule antagonists of the estrogen related receptor signaling pathway with the pleiotropic PPARgamma coactivator (PGC) from Tox21 10K library - cell viability counter screen (AID 1224840; active = well fitted cell-killing curve with a large enough effect in the repeat runs, not every such curve was filed as active; note: nearly all actives have a fitted effect of over 40% in size)
In short: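 PGC/ERR cells (2,000/well) plated 6 h, then compound-treated for 17.5 h at 37 C. Viability measured by CellTiter-Fluor fluorescence after 30 min at 37 C, multiplexed with the pathway assay.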

[11] = qHTS assay to identify small molecule antagonists of the estrogen related receptor signaling pathway with the pleiotropic PPARgamma coactivator (PGC) from Tox21 10K library (AID 1224841; call rule not given here; note: actives are mostly falling curves and most rising ones were filed inactive; nearly all actives have a fitted effect of over 50% in size)
In short: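 PGC/ERR cell line, 2,000 cells/well, pre-incubated 6 hours at 37 C, then exposed to compounds for 18 hours at 37 C; luciferase read with One-Glo luminescence after 30 min at room temperature.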

[12] = qHTS assay to identify small molecule agonists of the estrogen related receptor signaling pathway with the pleiotropic PPARgamma coactivator (PGC) from Tox21 10K library (AID 1224842); note: nearly all actives have a fitted effect of over 15% in size
In short: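 PGC/ERR reporter cells (NTP line) were seeded 2,000 per well, rested 6 h at 37 C/5% CO2, then pin-dosed with compounds in DMSO for 18 h at 37 C; luciferase read by One-Glo luminescence after 30 min at room temperature.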

[13] = molecular target: Thyrotropin receptor (Homo sapiens) (UniProt P16473); assay: qHTS assay to identify small molecule agonists of the thyroid stimulating hormone receptor (TSHR) signaling pathway (AID 1224843; calls by dose curve; note: nearly all actives have a fitted effect of over 45% in size)
In short: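 TSHR-expressing HEK293 cells (800 per well) were exposed to compounds for 30 min at room temperature. cAMP was then detected by HTRF competition with cAMP-d2 and anti-cAMP cryptate, read after 1 h at room temperature. Fifteen concentrations, triplicate.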

[14] = qHTS assay to identify small molecule agonists of the hypoxia (HIF-1) signaling pathway - cell viability counter screen (AID 1224844; calls by dose curve; note: nearly all actives have a fitted effect of over 50% in size)
In short: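 HRE-bla ME-180 cells, 2,000/well in 0.5% dialyzed FBS medium, treated 17 h at 37C with compounds. Viability read in the same wells as the bla reporter, by CellTiter-Glo luminescence after 30 min at room temperature.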

[15] = qHTS assay to identify small molecule agonists of H2AX (AID 1224845; active = well fitted activation curve with a large enough effect in the signal ratio in the repeat runs, not every such curve was filed as active; the % refers to the signal ratio)
In short: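 Wild-type CHO-K1 cells plated overnight, then exposed 3 hr at 37C to compounds at 15 concentrations (0.76% DMSO). Lysed, then HTRF anti-pH2AX(S139)-cryptate/anti-H2AX-d2 detection after 24 hr at room temperature; emissions 665 and 620 nm.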

[16] = qHTS assay to identify small molecule agonists of the hypoxia (HIF-1) signaling pathway (AID 1224846; active = well fitted activation curve with a large enough effect in the signal ratio in the repeat runs, not every such curve was filed as active; the % refers to the signal ratio)
In short: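 HRE-bla ME-180 beta-lactamase reporter cells in medium with 0.5% dialyzed FBS, pre-incubated 5 h then exposed to compounds 17 h at 37C, 5% CO2; reporter induction read with CCF4-AM FRET substrate.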

[17] = qHTS assay to identify small molecule agonists of H2AX - cell viability counter screen (AID 1224847; calls by dose curve; note: top concentration of the series differs between compounds; nearly all actives have a fitted effect of over 30% in size)
In short: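 Viability of CHO-K1 (wild type) cells after 3 hr compound exposure was measured by CellTiter-Glo luminescence.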

[18] = qHTS assay to identify small molecule antagonists of the estrogen related receptor (ERR) signaling pathway from Tox21 library (AID 1224848); note: nearly all actives have a fitted effect of over 50% in size
In short: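 Cells: ERR line, 2,000/well; 6 h preincubation 37 C/5% CO2. Cpd in DMSO via pin tool; 18 h, 37 C. ONE-Glo, 30 min RT, luminescence.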

[19] = molecular target: Luciferin 4-monooxygenase (Photinus pyralis) (UniProt P08659); assay: qHTS assay to identify small molecule inhibitors of firefly luciferase (AID 1224835); note: nearly all actives have a fitted effect of over 25% in size
In short: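 Quantitative HTS format; KM concentrations of both substrates. Purified P. pyralis FLuc activity quantified from luminescence images.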

[20] = qHTS assay to identify small molecule antagonists of the estrogen related receptor (ERR) signaling pathway from Tox21 library - cell viability counter screen (AID 1224834); note: nearly all actives have a fitted effect of over 30% in size
In short: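 ERR reporter cells, 2,000 per well, rested 6 h, then exposed to compound in DMSO for 17.5 hours at 37 C. Viability read as fluorescence after 30 min with CellTiter-Fluor.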
% is set by controls: 0 for no effect and ±100 for the full control effect.

Nuclear receptor subfamily 1 group I member 3 (Homo sapiens), sequence (Q14994 whole entry, looked up): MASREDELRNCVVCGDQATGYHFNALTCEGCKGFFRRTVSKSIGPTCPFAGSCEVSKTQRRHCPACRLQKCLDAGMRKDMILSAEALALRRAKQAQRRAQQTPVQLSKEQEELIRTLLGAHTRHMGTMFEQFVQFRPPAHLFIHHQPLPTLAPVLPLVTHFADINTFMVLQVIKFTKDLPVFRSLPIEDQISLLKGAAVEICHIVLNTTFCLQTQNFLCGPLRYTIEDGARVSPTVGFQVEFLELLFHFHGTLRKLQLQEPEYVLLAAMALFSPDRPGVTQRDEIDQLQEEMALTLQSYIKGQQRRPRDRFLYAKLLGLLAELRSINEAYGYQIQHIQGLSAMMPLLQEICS
Luciferin 4-monooxygenase (Photinus pyralis), sequence (P08659 whole entry, looked up): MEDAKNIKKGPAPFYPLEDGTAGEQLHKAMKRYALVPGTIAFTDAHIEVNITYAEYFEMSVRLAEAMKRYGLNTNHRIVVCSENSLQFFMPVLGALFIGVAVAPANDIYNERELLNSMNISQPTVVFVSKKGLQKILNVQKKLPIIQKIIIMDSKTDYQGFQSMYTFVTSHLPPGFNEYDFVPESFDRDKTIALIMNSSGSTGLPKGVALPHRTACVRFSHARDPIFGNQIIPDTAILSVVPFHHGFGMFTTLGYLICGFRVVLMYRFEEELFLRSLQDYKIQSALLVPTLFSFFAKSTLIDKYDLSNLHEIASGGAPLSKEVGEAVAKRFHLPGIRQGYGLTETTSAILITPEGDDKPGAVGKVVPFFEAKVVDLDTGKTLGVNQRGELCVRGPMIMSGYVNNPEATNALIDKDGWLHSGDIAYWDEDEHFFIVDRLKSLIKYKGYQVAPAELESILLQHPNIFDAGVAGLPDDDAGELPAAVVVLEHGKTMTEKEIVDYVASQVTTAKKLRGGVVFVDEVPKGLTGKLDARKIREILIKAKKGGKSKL
Thyrotropin receptor (Homo sapiens), sequence (P16473 whole entry, looked up): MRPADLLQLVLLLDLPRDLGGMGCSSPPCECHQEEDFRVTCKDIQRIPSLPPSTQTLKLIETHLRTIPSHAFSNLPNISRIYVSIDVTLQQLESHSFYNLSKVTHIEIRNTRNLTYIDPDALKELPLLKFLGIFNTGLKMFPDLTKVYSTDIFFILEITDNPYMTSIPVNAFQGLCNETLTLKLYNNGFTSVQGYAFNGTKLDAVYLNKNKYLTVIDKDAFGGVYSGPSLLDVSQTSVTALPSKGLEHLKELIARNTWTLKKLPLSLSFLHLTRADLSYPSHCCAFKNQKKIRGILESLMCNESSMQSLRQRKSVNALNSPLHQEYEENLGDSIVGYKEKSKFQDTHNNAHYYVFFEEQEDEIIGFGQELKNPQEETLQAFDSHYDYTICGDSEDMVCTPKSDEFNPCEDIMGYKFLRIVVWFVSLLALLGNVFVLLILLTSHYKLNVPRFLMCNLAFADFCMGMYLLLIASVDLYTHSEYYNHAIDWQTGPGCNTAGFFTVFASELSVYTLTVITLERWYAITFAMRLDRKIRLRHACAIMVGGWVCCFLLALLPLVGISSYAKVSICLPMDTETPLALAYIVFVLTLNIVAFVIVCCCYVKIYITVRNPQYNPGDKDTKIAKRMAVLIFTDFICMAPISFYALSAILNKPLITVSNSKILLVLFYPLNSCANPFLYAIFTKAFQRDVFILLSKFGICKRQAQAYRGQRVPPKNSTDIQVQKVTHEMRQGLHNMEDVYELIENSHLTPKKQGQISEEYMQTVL
Retinoic acid receptor RXR-alpha (Homo sapiens), sequence (P19793 whole entry, looked up): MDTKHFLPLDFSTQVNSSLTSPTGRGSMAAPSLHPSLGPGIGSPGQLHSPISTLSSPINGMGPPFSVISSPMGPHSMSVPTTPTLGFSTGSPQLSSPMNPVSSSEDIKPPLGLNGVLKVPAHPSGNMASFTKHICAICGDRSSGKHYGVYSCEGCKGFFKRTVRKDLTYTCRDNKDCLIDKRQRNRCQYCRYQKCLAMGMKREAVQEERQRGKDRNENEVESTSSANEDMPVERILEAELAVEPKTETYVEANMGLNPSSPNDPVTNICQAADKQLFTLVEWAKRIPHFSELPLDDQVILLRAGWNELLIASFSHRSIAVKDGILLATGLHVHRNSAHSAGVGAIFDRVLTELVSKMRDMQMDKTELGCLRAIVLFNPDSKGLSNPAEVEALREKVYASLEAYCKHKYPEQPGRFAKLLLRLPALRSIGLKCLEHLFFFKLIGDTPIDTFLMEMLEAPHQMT

CC(=O)c1ccc2c(c1)CCCC2
inactive: Potency [1] | outcome [2] | outcome [3] | Potency [4] | Potency [5] | outcome [6] | Potency [7] | Potency [8] | Potency [9] | outcome [10] | Potency [11] | outcome [12] | outcome [13] | outcome [14] | outcome [15] | outcome [16] | Potency [17] | Potency [18]

O=C(c1ccc2c(c1)C(=O)OC2=O)c1ccc2c(c1)C(=O)OC2=O
inactive: Potency [1] | outcome [2] | outcome [3] | Potency [4] | Potency [5] | Potency [19] | outcome [6] | Potency [7] | outcome [10] | outcome [13] | outcome [14] | outcome [16] | Potency [17]

NS(=O)(=O)c1ccc(Cl)c(S(N)(=O)=O)c1
inactive: Potency [1] | outcome [2] | outcome [3] | Potency [4] | Potency [5] | Potency [19] | outcome [6] | Potency [7] | outcome [10] | outcome [13] | outcome [14] | outcome [15] | outcome [16] | Potency [17]

C=CCOCC(CO)(COCC=C)COCC=C
inactive: Potency [1] | outcome [2] | Potency [4] | Potency [5] | Potency [20] | outcome [6] | Potency [7] | Potency [8] | outcome [10] | Potency [11] | outcome [12] | outcome [13] | outcome [16] | Potency [17] | Potency [18]

C[CH2][Ge]([Cl])([CH2]C)[CH2]C
inactive: Potency [1] | outcome [2] | Potency [4] | Potency [5] | Potency [20] | outcome [6] | Potency [7] | outcome [10] | Potency [11] | outcome [12] | outcome [13] | outcome [14] | outcome [15] | outcome [16] | Potency [17] | Potency [18]

Nc1c(NC/C=C\COc2cc(CN3CCCCC3)ccn2)c(=O)c1=O
inactive: activation [1] 10.6% [at 15.8 µM] | activity change, negative = cytotoxicity [2] 0.401% [at 15.8 µM] | activity, negative = inhibition [4] -5.94% [at 19 µM] | Potency [5] | viability change, negative = cytotoxic [20] -12.4% [at 19 µM] | activity change, negative = inhibition [19] 10.6% [at 23.6 µM] | activity, negative = inhibition [8] 4.07% [at 19 µM] | activation [9] 4% [at 19 µM] | viability change, negative = cytotoxic [10] 8.26% [at 19 µM] | activation [13] 2.1% [at 19 µM] | activity change, negative = cytotoxicity [14] 1.18% [at 15.8 µM] | activation (H2AX phosphorylation) [15] -1.81% [at 31.6 µM] | activation [16] 0.659% [at 15.8 µM] | activity change, negative = cytotoxicity [17] 2.48% [at 31.6 µM]

CC(C)CCCC(C)CC=O (stereo not drawn)
inactive: Potency [1] | outcome [2] | Potency [4] | Potency [5] | Potency [20] | Potency [19] | outcome [6] | Potency [7] | outcome [10] | outcome [14] | outcome [15] | outcome [16] | Potency [17]

CCCCCCCC/C=C\CCCCCCCC(=O)OC[C@@H](O)[C@H]1OC[C@H](O)[C@H]1O
inactive: Potency [1] | outcome [2] | Potency [4] | Potency [5] | Potency [19] | outcome [6] | Potency [7] | outcome [10] | outcome [13] | outcome [14] | outcome [15] | outcome [16] | Potency [17]

CC(=O)OC[C@H]1O[C@@H](OC(C)=O)[C@H](OC(C)=O)[C@@H]1OC(C)=O
inactive: Potency [1] | outcome [2] | Potency [4] | Potency [5] | Potency [20] | Potency [19] | Potency [7] | Potency [9] | outcome [10] | Potency [11] | outcome [12] | outcome [13] | outcome [14] | outcome [15] | outcome [16] | Potency [17] | Potency [18]
